High-throughput results as filed in PubChem BioAssay.
PAX8 inh HTS: lowers PAX8-driven luciferase in RMG-I cells. RMG-I TPO-luciferase reporter, SteadyGlo, 24 h. inhibition, % at 12.6 µM. 360,000 compounds, 1.2% hits;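 active = mean replicate inhibition at least 60% with every replicate also reaching 60%; inconclusive = only one of the two criteria is met; inactive = mean below 60% and not all replicates reaching 60%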;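 also: luciferase light reporting Pax8 driven TPO promoter activity; plate controls were median of neutral control wells for no effect and mitoxantrone controls for full effect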
MITF TRPM1 HTS: MITF TRPM1 promoter activation in melanoma cells. 300,000 compounds, 0.75% hits. SK-MEL-5 TRPM1-promoter luciferase, 24 h; % of positive control, neutral wells = 0. activation, % at 12.5 µM;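 active = mean activation of at least 80% with every replicate also reaching 80%; inconclusive = mean reaches 80% but some replicate falls short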;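 also: 0% = neutral control wells and 100% = parthenolide positive control wells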
Wnt act: activators of Wnt/beta-catenin signaling; Wnt/beta-catenin reporter cell assay, activator, plate reader; activation, % at 9.35 µM; 300,000 compounds, 1.2% hits; AID 743398; in the data active = activation above about 30%, passing the limit was not always enough; inconclusive = no clear call, values can overlap the other calls;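 also: 0% = neutral control wells and 100% = positive control wells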
EWS-Fli inh: blocks EWS/Fli oncoprotein-driven transcription | A673 NR0B1-luciferase reporter, viability-normalised | inhibition, % at 12.6 µM | 350,000 compounds, 0.67% hits | AID 651661;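 active = mean inhibition of at least 50% after viability correction, with every replicate also passing that limit; inconclusive = mean reaches 50% but only one of two replicates passes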;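 also: firefly luciferase signal divided by Alamar Blue viability fluorescence both relative to DMSO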
esBAF inh: blocks esBAF chromatin remodeling in mouse ES cells; AID 602393; Bmi1-luciferase knock-in reporter, 24 h; 100% = twice the neutral-well signal; reporter increase, % at 12.5 µM; 350,000 compounds, 2% hits; in the data active = activation above about 40%; inconclusive = no clear call, values can overlap the other calls;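 also: 0% = median of the plate's neutral control wells and 100% = double that signal; a rise in the Bmi1 reporter signal indicates esBAF inhibition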
MITF TRPM1 inh: MITF TRPM1 promoter inhibition in SK-MEL-5 cells | SK-MEL-5 TRPM1 promoter luciferase, 24 h | AID 488899 | 330,000 compounds, 0.83% hits | inhibition, % at 12.5 µM;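 active = mean inhibition across replicates of 60% or more, whatever share of single replicates reaches that level; inconclusive = some that reach 60%, reason not given; inactive = mean inhibition across replicates below 60%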
Starred values were filed as active, the others as inactive; ? = inconclusive; / = no result given; ! = a repeat was not active. This is a sample that favours compounds with a hit; in the whole collection about 4% have one here.

SMILES	PAX8 inh HTS	MITF TRPM1 HTS	Wnt act	EWS-Fli inh	esBAF inh	MITF TRPM1 inh
Cc1ccc(NC(=S)c2ccc(N(C)C)cc2)cc1	-212	14	46*	/	-16	-14
CCOc1ccc(NC(=O)c2cccc3ccccc23)cc1	-23	/	3	6	43*	-31
Cc1ccc(N(Cc2cc(=O)[nH]c3ccccc23)C(=O)CCl)c(C)c1	69*	-61	-3	67*	/	?
C[C@H](CO)N1C[C@H](C)[C@@H](CN(C)S(=O)(=O)c2cn(C)cn2)OCCCC[C@H](C)Oc2ccc(NC(=O)CCC(F)(F)F)cc2C1=O	-3	/	/	-10	2	/
CCCOc1ccc(C(=O)CCNc2cccc(Cl)c2)cc1	-54	20	-3	-25	3	-20
COCC(=O)Nc1ccc2c(c1)OC[C@H](C)N(C(=O)C1CCCC1)C[C@@H](C)[C@H](OC)CN(C)C2=O	10	/	/	-6	2	/
O=C(c1cccc(F)c1)N1CC(=O)N2[C@H](C1)[C@H](c1ccc(/C=C/c3ccccc3)cc1)[C@@H]2CO	63*	/	/	17	/	/
C[C@@H]1CN([C@@H](C)CO)S(=O)(=O)c2ccc(C#Cc3ccc(F)cc3)cc2O[C@@H]1CN(C)C(=O)CN(C)C	/	/	/	10	2	/
CO[C@H]1CN(C)C(=O)c2cc(NC(=O)c3ccc4c(c3)OCO4)ccc2OC[C@H](C)NC[C@H]1C	0	/	/	-4	-1	/
N#Cc1ccc(-c2cccnc2)nc1SCC(=O)c1ccccc1	-107	/	3	-97	63*	-84
C[C@H](CO)N1C[C@H](C)[C@@H](CN(C)CC2CC2)Oc2ccc(NC(=O)CCCN(C)C)cc2C1=O	-28	/	/	9	-5	/
CC(C)NC(=O)Nc1ccc2c(c1)C(=O)N(C)[C@H]1CC[C@H](CC(=O)NCC(F)(F)F)O[C@H]1CO2	-22	/	/	-4	2	/
CCOC(=O)N1CCN(C(=O)CNC(=O)c2nn(-c3ccc(OC)c(Cl)c3)c(=O)c3ccccc23)CC1	-7	51	4	-32	17	-45
CC(=O)N/N=C\c1ccccc1OC/C=C/c1ccccc1	-66	?	42*	-101	70*	-81
COc1ccccc1NC(=O)N1C[C@@H](O)COC[C@H]2O[C@H](CC(=O)NCCc3ccncc3)CC[C@@H]21	-8	/	/	-8	-1	/
Cc1ccnc(SCC(=O)c2ccc(Br)cc2)c1C#N	-5	57	42*	/	/	-52
C[C@H](CO)N1C[C@H](C)[C@@H](CN(C)S(=O)(=O)c2ccc(F)cc2)Oc2ccc(NC(=O)Nc3ccc(C(F)(F)F)cc3)cc2C1=O	75*!	-2	-5	6	-6	1
O=C(Cn1nnc2ccccc21)c1ccc(Cl)cc1	-52	74	45*	-48	15	-71
COc1cc(C2C3=C(Nc4ncnn42)c2ccccc2CC3)cc(OC)c1OC (centres undefined)	95*	/	/	/	-1	?
CCCc1ccc(-c2cc(C(=O)NCCc3ccc(S(N)(=O)=O)cc3)c3ccccc3n2)cc1	/	106*	/	/	32	-98
CC1CCN(C(=O)c2cc3c(ccc4ccccc43)o2)CC1	-107	29	33*	/	/	-24
COc1ccc2c3c(n(C)c2c1)[C@H](CO)N(C(=O)C1CCCCC1)CC31CCN(C(=O)c2ccncc2)CC1	/	/	/	4	/	/
CNc1ccc(Br)cc(C(=O)/C=C/c2cccc(Cl)c2Cl)c1=O	4	-80	-4	48	/	81*
CCCC(=O)Nc1ccc(Oc2ccc(NC(=O)CCC)cc2)cc1	-10	-2	-5	/	-3	1
C[C@@H]1CN([C@H](C)CO)S(=O)(=O)c2ccc(C#CC3CCCC3)cc2O[C@@H]1CN(C)C(=O)Nc1cc(F)ccc1F	70*	/	/	44	-3	/
O=[N+]([O-])c1ccccc1OCCCn1cnc2ccccc21	-181	104*	16	-121	65*	-101
C[C@H]1CN([C@@H](C)CO)C(=O)Cc2cc(NC(=O)Nc3ccc4c(c3)OCO4)ccc2O[C@@H]1CN(C)CC1CCCCC1	101*	/	/	2	1	/
Cc1ccc(/C=C/C(=O)Nc2ncc(C)s2)o1	-226	101*	-1	-77	/	-105
Clc1cccc(Cl)c1C1=NOC(c2nnc(-c3ccccc3)o2)C1 (centres undefined)	-125	70	15	-87	50*	-70
Cn1c(=O)oc2cc(S(=O)(=O)Nc3ccc4c(c3)OCO4)ccc21	2	-3	2	/	45*	4
